In the library only some 4.1% were active in any assay of this set; here they are far more common.
FMDV inh: antivirals against foot and mouth disease virus. FMDV antiviral cell-based qHTS. AID 1159524. 410,000 compounds, 1.2% hits. Potency, µM (series often up to 57.9 µM), without a hit: at the top dose activity change, negative = inhibition, usual class: inhibitors; calls by dose curve; tested in HEK293T cells; also: read-out not given here; nearly all actives have a fitted effect of over 45% in size
Sm TGR inh: S. mansoni TGR enzyme inhibition | Q962Y6 | purified TGR, DTNB reduction, TNB absorbance 405 nm | Potency, µM (highest dose often 114 µM), for inactives: at the top dose activity change, negative = inhibition, actives largely listed as inhibitors | 360,000 compounds, 3% hits; also: nearly all actives have a fitted effect of over 60% in size
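First, TGR (20 nM dispensed) and NADPH were mixed with compound. Second, a 15 min room-temperature incubation followed. Third, further NADPH and then DTNB were added to start the reaction. Finally, TNB absorbance was monitored kinetically.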
AmpC inh no detg: blocks E. coli AmpC beta-lactamase in detergent-free assay | 330,000 compounds, 0.52% hits | AID 485341 | Potency, µM (highest dose often 57.1 µM), inactives show top-dose activity change, negative = inhibition, hits mostly inhibitors | AmpC nitrocefin hydrolysis, absorbance 480 nm, 0.0001% Triton;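 also: plate controls were no compound for no effect and no enzyme for full effect; nearly all actives have a fitted effect of over 20% in size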
Target sequence (P00811 whole entry, looked up): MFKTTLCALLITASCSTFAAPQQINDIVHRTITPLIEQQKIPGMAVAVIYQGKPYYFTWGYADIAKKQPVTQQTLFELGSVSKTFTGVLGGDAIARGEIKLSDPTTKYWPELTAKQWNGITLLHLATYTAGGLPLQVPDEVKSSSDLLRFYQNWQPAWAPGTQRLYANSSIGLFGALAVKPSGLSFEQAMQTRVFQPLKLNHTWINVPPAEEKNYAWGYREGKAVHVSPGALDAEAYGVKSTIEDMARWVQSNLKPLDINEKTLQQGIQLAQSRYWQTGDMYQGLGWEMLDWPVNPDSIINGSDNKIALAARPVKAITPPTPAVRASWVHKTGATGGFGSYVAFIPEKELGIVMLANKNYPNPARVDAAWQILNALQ
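AmpC (5.3 nM in the dispensed reagent) in 20 mM phosphate pH 7.0 with 0.01% (detergent screen) or 0.0001% Triton X-100 was preincubated with compounds for 15 min at room temperature. Nitrocefin was then added from an 800 uM solution, and hydrolysis was followed at 480 nm.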
AmpC detergent: inhibitors of E. coli AmpC beta-lactamase with detergent; AmpC hydrolysis of nitrocefin, absorbance 480 nm, 0.01% Triton; Potency, µM (doses to about 114 µM), for the others: at the top dose activity change, negative = inhibition, most hits filed as inhibitors; 370,000 compounds, 0.041% hits; P00811;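 also: 0% = no-compound wells and -100% = no-enzyme wells; nearly all actives have a fitted effect of over 25% in size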
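20 mM phosphate pH 7.0 + 0.01% (detergent screen) or 0.0001% Triton X-100; 5.3 nM AmpC reagent; cpd preinc 15 min RT; nitrocefin (800 uM stock) to start; A480 q20 s × 4 min; Activity was normalised to no-enzyme and no-compound control wells.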
AMA1-RON2 inh: inhibitors of Plasmodium falciparum AMA1-RON2 interaction; AlphaScreen AMA1-biotinylated RON2 peptide binding; 360,000 compounds, 0.2% hits; Potency, µM (top dose mostly 58.2 µM), inactives show top-dose activity change, negative = inhibition, usual class: inhibitors;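 also: 0% = vehicle wells and -100% = peptide control; nearly all actives have a fitted effect of over 45% in size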
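AMA1 (3D7) with his tag at 25 nM final met compounds first, then biotinylated RON2 peptide at 25 nM; detection used donor plus acceptor beads, 10 µg/mL apiece, read by AlphaScreen after 30 min at room temperature.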
The depositor's hits bear a star; ? = inconclusive; · = no result shown; [ ] = remark or other dose. Unless noted, calls follow the shape of the dose curve; as a rule, active = well fitted curve in the direction sought with a large enough effect; inconclusive = small, poorly fitted or top-dose-only effect, or another doubt; inactive = no such curve, though single readings can be large; an effect the other way counts as inactive or inconclusive. Unless noted, % is scaled to controls: 0 for no effect and ±100 for the full control effect; potency is read from the fitted curve at half-maximal effect.

SMILES	FMDV inh	Sm TGR inh	AmpC inh no detg	AmpC detergent	AMA1-RON2 inh
CC1=NOC(=O)/C1=C\c1ccc(-c2cc(Cl)ccc2Cl)o1	10µM*	-2%	-31%	-3%	-12%
O=C1NC(=O)/C(=C/c2ccc(N3CCOCC3)o2)N1	-25%	11µM*	2%	0%	-6%
O=C(O)c1ccc(COc2ccccc2Cl)cc1	52%	0%	-20%	7%	-2%
CC(C)CN(c1ccccc1)S(=O)(=O)c1nnc(NC(=O)C2CCCCC2)s1	7%	?	·	-2%	·
O=S(=O)(c1ccc(Cl)cc1)c1snnc1-c1ccccc1	10µM*	13µM*	-26%	?	-11%
Cc1cccc(NC(=O)c2cccc(S(=O)(=O)Nc3c(C)n(C)n(-c4ccccc4)c3=O)c2)c1	-2%	·	·	·	1%[11.6 µM]
Cc1cc(C)c(C(=O)NCc2nc(-c3cccc(NC(=O)C4CCCN(C)C4)c3)oc2C)[nH]1 (stereo not given)	-6%	·	·	·	·
Cc1ccccc1[C@]1(C)ON(c2ccccc2C(F)(F)F)C1=O	·	0%	-13%	4%	·
Cc1cc2c(=O)n(Cc3ccco3)c(SCC(=O)c3ccc(Cl)s3)nc2s1	?	?	28µM*	-1%	6%
N#Cc1ccccc1OCC(=O)Nc1ccc2c(c1)OCCO2	34%	3%	-21%	-4%	6%[11.6 µM]
COc1cccc(-n2nnnc2S(C)(=O)=O)c1	?	2.8µM*	-14%	0%	-1%
Cc1nc(CCNC(=O)CC2C(=O)NCCN2Cc2ccc(F)cc2)sc1C (stereo not given)	17%	20µM*	5%	11%	5%
Cn1c(/C=C/c2cccc([N+](=O)[O-])c2)c([N+](=O)[O-])c(=O)n(C)c1=O	13µM*	-14%	-3%	-6%	-7%
O=C(CC(=O)c1ccccc1)Nc1cccc([N+](=O)[O-])c1	51%	·	·	·	-6%
C=CCNC(=O)/C(=C\c1ccco1)NC(=O)c1ccco1	7%	-3%	-11%	?	3%
CCc1ccc(N(C(=O)c2ccco2)C(C(=O)NC2CCCC2)c2ccncc2)cc1 (stereo not given)	50%	-9%	18%	2%	0%
CCOC(=O)CN1CC23C=CC(O2)C(C(=O)Nc2ccc(OCC)cc2)C3C1=O (stereo not given)	-4%	9%	7.9µM*	?	-2%
CCCCOc1ccc(NC(=O)CSc2ccc(C(=O)O)cn2)cc1	-5%	12%	·	8%	·
O=C(Cn1cnc2c(nnn2Cc2ccc(F)cc2)c1=O)NCc1ccc(F)cc1	5%	0%	-7%	4%	6%
O=C(Cn1c(=O)sc2ccccc21)NCc1ccccn1	46%	-1%	45µM*	?	14%
Cn1c(-n2cccc2)c(-c2c(-c3ccc(F)cc3)[nH]c3c2c(=O)[nH]c(=O)n3C)c(=O)[nH]c1=O	-9%	-4%	·	2%	·
Cc1ccc(-c2onc(C)c2C)cc1S(=O)(=O)NCc1ccc(N(C)C)cc1	6%	2%	·	5%	·
COc1cc(OC)c(NC(=O)c2noc3c2CSc2ccccc2-3)cc1Cl	0%	2.5µM*	·	-1%	·
Cc1c(NS(=O)(=O)c2ccccc2)cc(Cl)c(O)c1C	5%	3.5µM*	-51%	?	-4%
Cc1nc(NC(C)c2ccccc2)c2oc3ccccc3c2n1 (stereo not given)	13µM*	1%	31%	-8%	0%
SMILES	FMDV inh	Sm TGR inh	AmpC inh no detg	AmpC detergent	AMA1-RON2 inh
CC(=O)Nc1ccc(SC[C@H](c2ccccc2)N2CCN(CCc3ccccc3)CCC2=O)cc1	·	14µM*	177%	-3%	·
O=C(N/N=C/C=C/c1ccccc1)c1ccccn1	21%	3%	-20%	3%	65%
CCCN1CCCC(c2cccc(S(C)(=O)=O)c2)C1 (stereo not given)	-20%	·	·	·	·
COC1=CC(=O)C(O)=C/C1=C\C=C\c1ccccc1	40µM*	·	·	·	·
CN(C)/C=C/c1onc(-c2c(Cl)cccc2Cl)c1C#N	-24%	-1%	-43%	3%	-9%
Nc1c(N2CCCC2)cc(Cl)c2nonc12	?	56µM*	-21%	?	12%
CCc1ccc(NC(=O)CSc2nccn2-c2cccc(C)c2C)cc1	-12%	4%	·	-1%	·
COc1ccccc1C1NC(=O)NC(C)=C1C(=O)OCc1ccccc1 (stereo not given)	?	-32%	-4%	-13%	0%
O=C1/C(=C\c2cccnc2)CCc2ccccc21	-16%	-8%	5%	1%	-1%
O=Cc1ccc(Sc2nnc(-c3ccccc3)o2)c([N+](=O)[O-])c1	0%	11µM*	-35%	?	?
Cc1cc(N2CCN(c3nc(-c4ccccc4)cs3)CC2)c2ccccc2n1	28µM*	2%	-9%	1%	3%
COc1ccccc1C(=O)N/C(=C/c1ccco1)C(=O)Nc1cccc(C(=O)O)c1	-3%	50µM*	1%	3%	12%
Cc1ccccc1-n1c(-c2csc3ccccc23)n[nH]c1=S	-14%	0%	-48%	?	25%
CC1(N2CCOCC2)CC2(O)C(=[N+]1[O-])CCc1c2no[n+]1[O-] (stereo not given)	0%	32µM*	-4%	-9%	-20%
CCCCn1c(N)c(N(Cc2ccccc2OC)C(=O)CN2C(=O)NC3(CCCC3)C2=O)c(=O)[nH]c1=O	-18%	56µM*	-15%	-3%	1%
Oc1ccccc1Oc1ncc(Br)c(Cl)n1	-27%	35µM*	-16%	-9%	-16%
COc1ccc(C(C(=O)NC2CCCCC2)N(Cc2ccco2)C(=O)CNC(=O)c2ccco2)cc1 (stereo not given)	12%	·	·	·	12%
COc1ccc(-c2nc(Cn3c(SCc4ccc(C)cc4)nc4cccnc43)c(C)o2)cc1OC	-9%	5%	·	17%	·
Cc1cccc(NC(=O)C2C3C=CC(O3)C2C(=O)O)c1 (stereo not given)	·	11µM*	-20%	-5%	·
COCC1CCCN(Cc2ccc3c(c2)CN(C(=O)c2cc(-c4ccccc4)n[nH]2)CCO3)C1 (stereo not given)	-20%	·	·	·	·
COc1cccc(CSc2nc3ccccc3c3nc(CCn4c(C)nc5ccccc54)nn23)c1	0%	0%	·	9%	·
O=C(CCCn1c(=O)c2sccc2n(Cc2c(F)cccc2Cl)c1=O)NCc1ccccc1	-20%	18%	·	12%	·
COC(=O)c1c(N2C(=O)[C@H]3[C@@H](C2=O)[C@]2(C(=O)Nc4c2ccc(C)c4C)N2CCC[C@@H]32)sc(C)c1C	?	56µM*	-19%	1%	-2%
Cc1ccc(S(=O)(=O)C(CNC(=O)c2ccc(C(F)(F)F)cc2)c2ccco2)cc1 (stereo not given)	-23%	?	·	-1%	·
COC(=O)c1cc(=O)n(Cc2ccc(OC)c(OC)c2)c(=Nc2ccc(F)cc2)s1	13µM*	-1%	21%	-8%	-30%
